TLR4-MyD88 BLA: inhibitors of TLR4-MyD88 association in cells, primary screen, cell-based, HeLa CL3-4, BLA complementation, FRET ratio; Toll-like receptor 4 (Homo sapiens) + Myeloid differentiation primary response protein …; AID 861, 2007; 200,000 compounds, 0.18% hits; HeLa CL3-4 TLR4/MyD88 BLA complementation; inhibition, % at 8.4 µM; in the data active = inhibition above about 25%;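 also: 0% = vehicle and 100% = reference inhibitor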
TLR9-MyD88 block: inhibitors of TLR9-MyD88 association in cells, primary screen, cell-based, CHO, BLA complementation, fluorescence | inhibition, % at 4.98 µM | CCF4 FRET ratio | Toll-like receptor 9 (Homo sapiens) + Myeloid differentiation primary response protein … | 340,000 compounds, 0.21% hits;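 active = inhibition above the mean over all tested compounds plus 3 SD, cut at about 21% in these data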;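 also: 0% = DMSO only wells and 100% = clavulanate BLA inhibitor control wells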
ABHD5-PLIN5 inh: ABHD5-PLIN5 interaction inhibitors, primary screen, cell lysate, split luciferase complementation, luminescence; Perilipin-5 (Homo sapiens) + 1-acylglycerol-3-phosphate O-acyltransferase ABHD5 (Homo …; 360,000 compounds, 0.78% hits; Split G. princeps luciferase complementation, 4 h; inhibition, % at 4 µM;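 active = inhibition above the mean inhibition across every tested compound plus 3 SD, cut at about 22% in these data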;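 also: 0% = DMSO only wells and the 100% control is not disclosed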
Target sequence (Q00G26 whole entry, looked up): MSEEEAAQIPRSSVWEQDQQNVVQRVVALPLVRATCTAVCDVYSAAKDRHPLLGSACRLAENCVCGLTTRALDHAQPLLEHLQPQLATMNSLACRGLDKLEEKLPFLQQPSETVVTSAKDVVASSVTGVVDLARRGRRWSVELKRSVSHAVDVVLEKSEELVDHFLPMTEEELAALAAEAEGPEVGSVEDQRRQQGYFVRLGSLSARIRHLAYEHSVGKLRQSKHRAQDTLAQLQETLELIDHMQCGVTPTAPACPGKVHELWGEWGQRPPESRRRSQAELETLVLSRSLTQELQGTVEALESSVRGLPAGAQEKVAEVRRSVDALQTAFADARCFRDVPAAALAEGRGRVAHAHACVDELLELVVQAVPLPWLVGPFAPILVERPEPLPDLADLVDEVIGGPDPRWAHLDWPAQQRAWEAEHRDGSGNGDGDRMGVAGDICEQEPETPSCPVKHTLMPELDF
Target sequence (Q8WTS1 whole entry, looked up): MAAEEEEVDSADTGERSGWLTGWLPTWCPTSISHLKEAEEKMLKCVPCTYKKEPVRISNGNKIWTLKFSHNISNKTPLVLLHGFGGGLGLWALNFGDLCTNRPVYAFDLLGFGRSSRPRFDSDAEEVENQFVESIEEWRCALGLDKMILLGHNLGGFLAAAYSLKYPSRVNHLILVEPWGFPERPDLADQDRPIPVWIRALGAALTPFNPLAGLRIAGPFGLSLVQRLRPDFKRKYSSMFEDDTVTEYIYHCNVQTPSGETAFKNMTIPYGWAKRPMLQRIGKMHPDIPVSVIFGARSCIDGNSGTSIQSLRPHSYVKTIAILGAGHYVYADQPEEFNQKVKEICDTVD
NOD2-RIPK2 inh: NOD2-RIPK2 binding disruptors in cells, primary screen, fluorescence, CHO cells, BLA complementation; CCF4 ratio; inhibition, % at 4.98 µM; 360,000 compounds, 0.38% hits; in the data active = inhibition above about 21%;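 also: 0% = vehicle only and 100% = reference blocker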
B2AR ag: beta2AR agonists driving receptor internalization, primary screen, cell-based, FAP fluorogen, flow cytometry; 340,000 compounds, 0.43% hits; response, % (no concentration beside the values); Am2.2-beta2AR cells; AID 504454, 2011; Beta-2 adrenergic receptor (Homo sapiens), P07550;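 active = response above a set limit, near 3 SD of response in nonfluorescent compounds, cut at about 42% in these data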
Exocytosis inh: LAMP-1 surface exposure blockers, TALL-104 cells – cell-based, flow cytometry, MLPCN library, primary screen | TALL-104 LAMP-1 surface exposure; cells stimulated with thapsigargin and PMA | 360,000 compounds, 0.66% hits | inhibition, % at 10 µM;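 active = inhibition above about 55%, limit read from the data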
ABHD5-PLIN5 conf: ABHD5-PLIN5 interaction inhibitors, confirmation, biochemical, luminescence. shares compounds with ABHD5-PLIN5 inh. inhibition, % at 4 µM. 2,200 compounds, 67% hits. AID 651612, 2012; in the data active = inhibition above about 23%;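 also: 0% = DMSO vehicle wells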
HNF4 counter: HNF4 dimerization inhibitors, counter-screen for ABHD5-PLIN5 interaction inhibitor project, biochemical, split-luciferase complementation, luminescence; inhibition, % at 4 µM; shares compounds with ABHD5-PLIN5 inh; 2,200 compounds, 77% hits;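 active = mean inhibition across replicate wells exceeding the computed hit threshold, cut at about 13% in these data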;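 also: light from luciferase halves that rejoin when HNF4 fusion proteins dimerize; 0% = DMSO only wells and the 100% control is not given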
An asterisk follows results filed as active; nt = no result given. An excerpt weighted towards active compounds, which were near 2% of everything screened.

SMILES	TLR4-MyD88 BLA	TLR9-MyD88 block	ABHD5-PLIN5 inh	NOD2-RIPK2 inh	B2AR ag	Exocytosis inh	ABHD5-PLIN5 conf	HNF4 counter
CC(C)C(Cl)=NOC(=O)Nc1ccc(S(N)(=O)=O)cc1	nt	-1	29*	12	-9	4	69*	87*
COc1ccccc1C(C[N+](=O)[O-])c1c(N)n(C)c(=O)n(C)c1=O (configuration not stated)	nt	nt	39*	0	2	35	33*	65*
CCOC(=O)C1=CC[C@@H](c2ccccc2)N(S(=O)(=O)c2ccc(C)cc2)[C@@H]1C#N	nt	nt	48*	5	nt	43	50*	58*
CC(OC(=O)/C=C/c1ccc2ccccc2n1)C(=O)N(C)c1ccccc1 (configuration not stated)	nt	4	-1	-9	22	0	nt	nt
Cc1c(Cl)cccc1NC(CC(=O)c1ccccc1)C(=O)O (configuration not stated)	-3	7	84*	4	1	6	57*	108*
COc1cccc2c1C(=O)C=C(C)C2=O	2	-14	37*	8	12	64*	57*	64*
CC(C)(C)OC(=O)NCCCCCNC(=O)c1nc[nH]c1C(=O)N1CCN(C(=O)OC(C)(C)C)CC1	nt	4	-5	-2	-2	-5	nt	nt
NC(Cc1ccc(C(F)(F)F)cc1)c1csc(NC(=O)Nc2ccccc2Oc2ccccc2)n1 (configuration not stated)	nt	nt	-10	6	nt	19	nt	nt
CC(=O)Nc1cccc(-c2nc3ccccc3n2C(C)C(=O)NC(C)(C)C)c1 (configuration not stated)	nt	nt	-2	-11	nt	-4	nt	nt
CN(C)Cc1ccccc1Cc1ccccc1	-1	5	-2	-7	1	-3	nt	nt
Nc1ccccc1SSc1ccccc1N	nt	7	60*	13	1	33	88*	104*
CCOc1ccc(N(CC(=O)NCc2ccccc2)S(=O)(=O)c2ccc(C)cc2)cc1	nt	3	2	-2	-7	41	nt	nt
O=C1OC(/C(=C\Nc2ccc(F)cc2F)[N+](=O)[O-])c2ccccc21 (configuration not stated)	1	5	54*	-4	0	0	25*	61*
O=c1[nH]c(/C=C/c2ccccc2Cl)c([N+](=O)[O-])c(=O)[nH]1	nt	-9	39*	14	0	-6	71*	61*
CCOc1cc(/C=C2/COc3ccccc3C2=O)ccc1OCC(=O)N(C)C	-10	-9	25*	-2	13	-4	71*	67*
COCCCN(Cc1cc(OC)c(OC)c(OC)c1)C(=S)Nc1cccc(Cl)c1	nt	-11	-8	2	nt	7	nt	nt
O=C(NC(Cc1c[nH]c2ccccc12)C(=O)O)OCC1c2ccccc2-c2ccccc21 (configuration not stated)	nt	nt	-5	-3	nt	12	nt	nt
Oc1ccc(N=Nc2ccccc2)o1	nt	-4	41*	-10	8	15	66*	68*
Nc1nc(-c2ccccc2)c(N=Nc2ccccc2Cl)s1	-9	13	24*	7	14	3	26*	17*
NC(c1csc(Nc2cnccn2)n1)c1ccccc1Cl (configuration not stated)	nt	nt	6	1	nt	10	nt	nt
O=[N+]([O-])/C=C/c1cn(Cc2ccc(F)cc2)c2ccccc12	-10	13	57*	2	41	12	92*	68*
COc1ccc(NC(=O)c2cnc3ccccn3c2=O)c(OC)c1	nt	5	-7	-1	-22	-2	nt	nt
O=C(CC(Nc1cccc(Cl)c1Cl)C(=O)O)c1ccccc1 (configuration not stated)	-2	-5	85*	-3	-1	0	15	73*

Screening data: PubChem, several laboratories
